High-throughput results as filed in PubChem.
Most compounds without a hit are left out; they make up all but 3.5% or so of the library.
MITF primary – MITF inhibitors, primary screen, biochemical, AlphaScreen, human; Microphthalmia-associated transcription factor (Homo sapiens), O75030; AlphaScreen MITF homodimerization, bead proximity signal; inhibition, % at 2.6 µM; 650,000 compounds, 0.91% hits; AID 1259374, 2018; in the data active means inhibition above about 50%
Target sequence (O75030 whole entry, looked up): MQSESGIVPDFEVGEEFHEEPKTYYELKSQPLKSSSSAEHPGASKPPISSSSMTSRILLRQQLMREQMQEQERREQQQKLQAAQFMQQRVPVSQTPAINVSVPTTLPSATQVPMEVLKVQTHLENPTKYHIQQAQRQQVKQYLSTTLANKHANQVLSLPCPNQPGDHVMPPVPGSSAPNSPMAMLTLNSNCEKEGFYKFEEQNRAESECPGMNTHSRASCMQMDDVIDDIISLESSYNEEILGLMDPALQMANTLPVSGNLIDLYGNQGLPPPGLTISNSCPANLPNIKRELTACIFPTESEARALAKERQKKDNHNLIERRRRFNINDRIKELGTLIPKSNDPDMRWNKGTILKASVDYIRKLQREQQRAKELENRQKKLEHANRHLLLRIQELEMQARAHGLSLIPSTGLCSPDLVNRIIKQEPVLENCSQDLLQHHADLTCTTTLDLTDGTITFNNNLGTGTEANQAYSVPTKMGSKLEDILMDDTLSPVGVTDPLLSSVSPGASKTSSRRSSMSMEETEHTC
TEAD-YAP block – TEAD-YAP interaction inhibition, primary screen, TEAD-YAP interaction inhibitor project, luminescence, HEK-TIYL cells. TEAD-Gal4/YAP UAS-luciferase luminescence. inhibition, % at 9.12 µM. 640,000 compounds, 1.4% hits; in the data active means inhibition above about 32%
GPR151 ag – activators of human GPR151, primary screen, cell-based, PathHunter beta-arrestin, luminescence; 650,000 compounds, 1% hits; PathHunter beta-arrestin GPR151 cells; AID 1508602, 2020; activation, % at 11.2 µM; in the data active means activation above about 4.9%
FBW7 activator – FBW7 E3 ligase activators, primary screen, biochemical, AlphaScreen, human; normalized activity (activation), % at 26.1 µM; AID 1259310, 2017; AlphaScreen FBW7–phospho-cyclin E peptide binding, activator screen; 650,000 compounds, 0.13% hits; in the data active means normalized activity above about 1.9%;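 further: purified mutant Fbw7 with reduced substrate affinity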
GPR151 conf act – GPR151 activators, triplicate retest, confirmation, cell-based, PathHunter beta-arrestin, luminescence; shares compounds with GPR151 ag; GPR151 PathHunter beta-arrestin cells, 90 min; % of EA-reagent control over plate median; activation, % at 11.2 µM; 6,700 tested, under 10 active;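 active means mean percent activation across replicates above the confirmation screen cutoff of 4.91%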
GPR119 ag – GPR119 activators in beta-arrestin cells, counter-screen for GPR151 activator project, cell-based, PathHunter beta-arrestin, luminescence, triplicate. shares compounds with GPR151 ag. 90 min; 0 = compound-well median, 100 = enzyme-acceptor control. activation, % at 11.2 µM. 6,700 compounds, 0.3% hits. AID 1508611, 2020;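 active means mean percent activation in the counterscreen above 29.09%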;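 further: counterscreen on off-target GPR119 to flag nonselective hits from the GPR151 activator screen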
Hits are given with their value; . = inactive; / = no result shown; ! = not confirmed by another sample.

SMILES	MITF primary	TEAD-YAP block	GPR151 ag	FBW7 activator	GPR151 conf act	GPR119 ag
COc1cccc(NC(=O)C(CCSC)NC(=O)C2CCC(C)CC2)c1 (centres undefined)	.	.	10	.	.	.
Cc1onc(-c2ccccc2)c1C(=O)N1CCN(c2ccc(Cl)cc2[N+](=O)[O-])CC1	.	.	.	.	/	/
Cc1ccc(N2C(=O)c3ccc([N+](=O)[O-])cc3C2=O)cc1Cl	.	.	.	.	/	/
O=C(/C=C/c1cccs1)Nc1ncccn1	.	.	.	.	/	/
CCCN1C(=O)C(=O)c2cc(C)ccc21	.	.	.	.	/	/
CCCCOC(=S)SCc1ccc(Cl)s1	.	.	6.4	.	.	.
CCOc1ccc(N(C)S(=O)(=O)c2ccc3[nH]cc(C(=O)N4CCCC4)c(=O)c3c2)cc1	.	.	.	.	/	/
COc1ccccc1NC(=O)NCc1nc(N)n(C(=O)Nc2ccccc2OC)n1	.	.	5.2	.	.	.
CCOC(=O)c1ccc(N=Cc2c(O)n(-c3ccc(C)cc3)c(=O)[nH]c2=O)cc1	.	.	.	.	/	/
Nc1nc(NCc2cccc(C(F)(F)F)c2)cc(Nc2ccncc2)n1	.	.	4.9	.	.	.
CCN(CC)c1ncnc2sc(C(=O)Nc3ccc(C)c(F)c3)c(C)c12	.	.	9.1	.	.	.
C/C(=N\NC(=O)c1ccc(N(C)S(=O)(=O)c2ccccc2)cc1)c1cccs1	.	.	.	.	/	/
COc1ccc(CN2CCN(C(=O)c3cccc(OC)c3)CC2)cc1	.	.	.	.	/	/
CCn1c(=NC(=O)c2ccco2)sc2cc3c(cc21)OCCO3	.	.	5.7	.	.	.
Cc1ccc(-c2nnc(N)s2)cc1C	.	.	5.6	.	.	.
Nc1ccccc1SC1CC(=O)N(Cc2ccccc2)C1=O (centres undefined)	.	.	7.1	.	.	.
CN(C)c1ccc(/C=N\OC(=O)Nc2cccc(Cl)c2)cc1	.	.	.	.	/	/
O=C(Cn1ncn2nc(-c3cccs3)cc2c1=O)NC1CCN(Cc2ccccc2)CC1	.	.	13	.	.	.
CS(=O)(=O)N(CC(=O)N1CCC(C(N)=O)CC1)c1ccc(Oc2ccccc2)cc1	.	.	5.0	.	.	.
O=[N+]([O-])/C=C/N1CCOCC1	.	.	5.5	.	.	.
Cc1ccc(CN2CCNC(=O)C2CC(=O)NCc2cnn(C)c2)cc1 (centres undefined)	.	.	.	.	/	/
CCOC(=O)C(C)Oc1ccc2c(=O)c(Oc3cccc(OC)c3)coc2c1 (centres undefined)	.	.	10.7	.	.	.
Cc1ccc(-c2csc3nnc(SCC(=O)NCCc4ccccc4)n23)cc1	.	.	.	.	/	/
COc1ccc(Cc2cnc(NC(C)=O)s2)cc1	.	.	.	.	/	/
Cc1cccn2c(=O)c3cc(C(=O)N4CCN(c5ccc(F)cc5)CC4)n(C)c3nc12	.	.	.	.	/	/
SMILES	MITF primary	TEAD-YAP block	GPR151 ag	FBW7 activator	GPR151 conf act	GPR119 ag
O=C(NN1C(=O)/C(=C\c2cccnc2)SC1=S)c1ccccc1Cl	.	.	.	.	/	/
Fc1ccc(C2Nc3ccc(OC(F)(F)F)cc3C3C=CCC32)cc1 (centres undefined)	.	.	.	.	/	/
C=CCOC(=O)/C(C#N)=C/c1ccc(OCC(=O)O)cc1	.	.	.	.	/	/
O=C1NC(N2CCOCC2)=N/C1=C/c1ccc2c(c1)OCO2	.	.	9.4	.	.	.
COc1cccc(CC(=O)Nc2nc3ccccc3[nH]2)c1	.	.	5.6	.	.	.
Cc1ccc(C2=NN(C(=O)c3ccco3)C(O)(C(F)(F)F)C2)cc1 (centres undefined)	.	.	.	.	/	/
COCCNC(=O)Nc1nc(-c2ccc3c(c2)CCCC3)cs1	.	.	7.3	.	.	.
COc1ccc(OCCSc2nc3ncnc(N)c3[nH]2)cc1	.	.	.	.	/	/
COc1ccc(-c2ccc(N)cc2)cc1	.	.	.	.	/	/
CCOc1cnc(C(=O)NNC(=O)c2ccc(S(=O)(=O)N(C)C)cc2)o1	.	.	6.0	.	.	.
O=C1Cc2ccccc2N1c1ccccc1	.	.	9.9	.	.	.
Cc1cccc(-c2n[nH]c(=S)n2CC(=O)O)c1	.	.	7.2	.	.	.
CCOC(=O)c1cnc2cc(C(F)(F)F)ccc2c1Nc1cc(OC)ccc1OC	.	.	4.9	.	.	.
Clc1ccc(CCNc2ncnc3c2cnn3-c2ccc(Cl)cc2)cc1	.	.	.	.	/	/
Cc1cccc(-c2nc(CS(=O)CC(=O)NC(C)c3ccccc3)c(C)o2)c1 (centres undefined)	.	.	7.2	.	.	.
COC(=O)c1c(NC(=O)c2ccco2)sc(C(=O)Nc2cccc(C)c2)c1C	.	.	6.4	.	.	.
CCCn1c(=NC(=O)C(C)(C)C)c(C(=O)OCC)cc2c(=O)n3ccccc3nc21	.	.	.	.	/	/
Cc1nn(Cc2ccccc2Cl)c(Cl)c1/C=C/C(=O)OCC#N	.	.	10.3	.	.	.
O=C(N/N=C/c1ccc(-c2cccc([N+](=O)[O-])c2)o1)Nc1ccccc1	.	.	.	.	/	/
COc1cccc(COc2cn(C)c(C(=O)NCc3cccnc3)cc2=O)c1	.	.	.	.	/	/
COC(=O)c1c(NC(=O)c2ccc([N+](=O)[O-])cc2)sc(C(=O)N2CCOCC2)c1C	.	.	5.5	.	.	.
COc1ccccc1NS(=O)(=O)c1ccc2nc(CCl)[nH]c2c1	.	.	7.0	.	.	.
COc1ccc(CN2CCN(Cc3ccc(OC)c(OC)c3OC)CC2)c(OC)c1	.	.	11.5	.	.	.
CCNC(=O)C(Cc1ccc([N+](=O)[O-])cc1)NC(=O)OCc1ccccc1 (centres undefined)	.	.	5.6	.	.	.
COCc1nnn(-c2nonc2N)c1C(=O)NNC(=O)CCc1ccccc1	.	.	.	.	/	/
CC(C)n1c(Nc2ccc3ncccc3c2)nc2c(NCCc3ccc(O)cc3)ncnc21	.	.	5.1	.	.	.
Cc1sc2ncnc(NCc3ccccc3)c2c1C	.	.	.	.	/	/
